Assay outcomes (PubChem BioAssay)
MCF10A rerep – induces DNA re-replication in MCF 10a normal breast cells; Potency, µM (highest dose often 46.1 µM), for inactives: top-dose activity, positive = re-replication, most hits filed as activators; MCF 10A DNA re-replication, Hoechst nuclear intensity, 48 h; 2.9% of 350,000 active; also: % of control where 0% means no effect; nearly all actives have a fitted effect of over 50% in size
PINK1 expr mod – changes PINK1 expression; Potency, µM (titrated, usually from 76.6 µM), for the others: at the highest dose activation (PINK1 increase), hits mostly activators; 0.2% of 410,000 active; PINK1 immunofluorescence, high-content cytometry, 24 h; active = well fitted activation curve with a large enough effect; inconclusive = small, poorly fitted or top-dose-only effect; cell line not stated here; also: % of control where 0% means no effect; nearly all actives have a fitted effect of over 65% in size
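PINK1 protein level read as immunofluorescence by microplate cytometer in a fixed, stained stable cell line after 24 h exposure to five compound concentrations, with CCCP as control.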
TSG101-PTAP inh – blocks PTAP/TSG101 interaction to inhibit HIV-1 budding. Q99816. 340,000 tested, under 10 active. Fluorescence polarization, FITC-PTAP peptide / Tsg101 binding. Potency, µM (series often up to 115 µM), for the others: at the highest dose activity change, negative = inhibition, usual class: inhibitors. AID 493005; active = well fitted inhibition curve with a large enough effect in the main read-out, with a control signal flat, not every such curve was filed as active; inconclusive = small, poorly fitted or top-dose-only effect, or effect the other way, or a change in a side signal; inactive = no such curve, though single readings can be large or run the other way; also: % of control where 0% means no effect
Target sequence (Q99816 whole entry, looked up): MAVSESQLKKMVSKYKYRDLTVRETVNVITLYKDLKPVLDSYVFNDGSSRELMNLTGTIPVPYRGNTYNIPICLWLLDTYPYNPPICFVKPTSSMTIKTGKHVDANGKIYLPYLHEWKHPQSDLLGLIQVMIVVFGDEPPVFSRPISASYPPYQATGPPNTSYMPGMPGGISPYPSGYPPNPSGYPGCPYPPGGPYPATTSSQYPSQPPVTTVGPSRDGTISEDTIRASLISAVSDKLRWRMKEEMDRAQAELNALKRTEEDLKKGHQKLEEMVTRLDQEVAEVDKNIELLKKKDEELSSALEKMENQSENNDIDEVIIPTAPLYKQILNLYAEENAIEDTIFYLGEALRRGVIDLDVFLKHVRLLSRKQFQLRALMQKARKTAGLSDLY
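Compounds were pin-transferred onto Tsg101 binding domain (10 uM final) in HEPES pH 7.5 buffer, then FITC-PTAP peptide was added at 50 nM final. After 20 min at RT, polarization reported peptide displacement across a qHTS concentration series.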
KB-3-1 tox – KB-3-1 parental cell cytotoxicity; Potency, µM (top dose mostly 46.1 µM), most hits filed as cytotoxic; KB-3-1 viability, CellTiter-Glo ATP luminescence, 72 h; 1.4% of 400,000 active; also: % is scaled to controls: 0 for no effect and ±100 for the full control effect; nearly all actives have a fitted effect of over 60% in size
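Screening of KB-3-1 cells (DMEM, 10% FBS, phenol-red free) ran from lowest to highest compound concentration; after 72 h at 37 °C viability was read luminescently and curves fitted.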
KB-V1 MDR tox – kills drug-selected multidrug resistant KB-V1 cells. KB-V1 MDR cells viability, CellTiter-Glo, 72 h. Potency, µM (top dose mostly 46.1 µM), hits mostly cytotoxic. 3.4% of 400,000 active. AID 1347076; also: % is scaled to controls: 0 for no effect and ±100 for the full control effect; nearly all actives have a fitted effect of over 60% in size
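Cytotoxicity toward P-gp-expressing KB-V1 cells was determined as loss of CellTiter-Glo luminescence after 72 h at 37 degrees C. Compounds were tested in quantitative HTS format across a concentration range, with curves fitted to normalized data.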
SW480 rerep – induces DNA re-replication in SW480 colon adenocarcinoma cells. SW480 DNA re-replication, Hoechst DNA content imaging, 48 h. Potency, µM (titrated, usually from 46.1 µM), inactives show at the highest dose re-replication activation, hits mostly activators. 1.8% of 340,000 active. AID 624297; also: % of control where 0% means no effect; nearly all actives have a fitted effect of over 55% in size
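DNA re-replication was detected as more nuclei of elevated Hoechst intensity after 48 hr exposure to compound (23 nL pinned per well of 250 cells).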
Active calls of the source: *; i = inactive; ? = inconclusive; . = no result given; [ ] = dose if it differs, or a comment. This is a sample that favours compounds with a hit; in the whole collection about 6.8% have one here. Unless noted, calls follow the shape of the dose curve; as a rule, active = well fitted curve in the direction sought with a large enough effect; inconclusive = small, poorly fitted or top-dose-only effect, or another doubt; inactive = no such curve, though single readings can be large; an effect the other way counts as inactive or inconclusive. Potency is read from the fitted curve at half-maximal effect.

SMILES	MCF10A rerep	PINK1 expr mod	TSG101-PTAP inh	KB-3-1 tox	KB-V1 MDR tox	SW480 rerep
CCC1=NN(C(=O)COc2ccccc2)C(O)(c2ccncc2)C1 (stereo not given)	2%	2%	-3%	i	i	6.5µM*
COc1cc2nc(CCc3nc4cc(OC)c(OC)cc4[nH]3)[nH]c2cc1OC	.	.	.	i	i	.
CC(C)CC[n+]1ccn(-c2nc3ccccc3nc2[N-]S(=O)(=O)c2ccccc2)c1	-4%	-4%[38.3 µM]	-1%	i	i	-7%
CCc1cccc(C)c1NC(=O)CN1C(=O)C2(SCC(=O)N2c2cc(C)cc(C)c2)c2ccccc21 (stereo not given)	.	-4%	.	i	i	.
COc1cccc(-c2nc(C(=O)NCCCN3CCOCC3)cc3c2[nH]c2ccccc23)c1	?	-1%	0%	i	18µM*	?
O=C(NCC(F)(F)F)c1cc2c(c(-c3cccc(-c4ccccc4F)c3)n1)[C@H](CCO)N(C(=O)CC1CC1)C2	.	0%	.	?	16µM*	.
Cc1cccc(C(=O)N2CCc3cc(-c4nc(NC(=O)CN5CCCC5)sc4C)ccc32)c1	18µM*	6%	-1%	i	i	?
Cc1ccc(-c2cc(C(=O)N/N=C/c3ccoc3)c3ccccc3n2)cc1	?	8%	-4%	i	i	?
Cc1ccc2cn[nH]c2c1NC(N)=S	-22%	-2%	0%	i	i	1%
COc1cn(CC(=O)Nc2c(C)cc(C)cc2C)c(CN2CCCCC2)cc1=O	.	-1%	.	.	.	.
COc1ccc(-c2nnc(SCc3cc(C)cc(C)c3)o2)cc1	27%	1%	-4%	i	21µM*	-2%
CC(=O)c1ccc(NC(=O)CSc2cn(CC(=O)N3CCCCCC3)c3ccccc23)cc1	.	-1%	.	.	.	.
CCOc1ccc2[nH]c(=O)c(CN(Cc3cccs3)Cc3nnnn3C(C)(C)C)cc2c1	0%	.	-6%	i	21µM*	29%
Cc1ccc(C)c(S(=O)(=O)N2CCN(C(=O)CCC(=O)NCc3ccc(Cl)cc3Cl)CC2)c1	21µM*	0%	-2%	i	i	-17%
CCc1cc2c(COC(=O)c3cc(S(=O)(=O)N4CCOCC4)ccc3F)cc(=O)oc2cc1O	?	0%	0%	i	i	-28%
Cc1ccc(NC2=C/C(=N\S(=O)(=O)c3cccs3)c3ccccc3C2=O)c(C)c1	6.5µM*	-3%	-10%	6.5µM*	5.2µM*	6.5µM*
COc1cc(CN2CCN(c3cccc(C)c3C)CC2)cc(OC)c1O	11%	48%[38.3 µM]	-1%	i	18µM*	-6%
c1ccc(-c2sc3ccccc3c2-c2ccc(OCCN3CCCC3)cc2)cc1	1%	-1%	2%	?	?	4.6µM*
CCOC(=O)c1c(NC(=O)CC2SC(=NC)N(C)C2=O)sc(C)c1C (stereo not given)	?	0%	-4%	i	10µM*	-9%
O=C(CSc1cccc2cccnc12)N1CCCC1	12µM*	-2%	-1%	7.3µM*	i	?
Cc1ccc(N/C=C/C(=O)c2sc(-c3ccccc3)nc2C)cc1	9.2µM*	10%	?	?	?	14%
Cc1ccc(NC(=O)CSc2nc3ccccc3c3nc(CCc4c(C)n[nH]c4C)nn23)cc1F	3.7µM*	25%[38.3 µM]	-5%	i	i	10µM*
CCc1cc2c(=O)n(Cc3ccco3)c(SCc3c(C)noc3C)nc2s1	3.3µM*	18%	-7%	5.8µM*	2.9µM*	2.6µM*
COc1ccc(CN(C)S(=O)(=O)c2nnc(NC(=O)c3cccc(OC)c3)s2)cc1	?	2%	1%	i	?	-7%
COCCCn1c(=N)c(C(=O)NCc2cccnc2)cc2c(=O)n3cc(C)ccc3nc21	.	1%	.	i	?	.
SMILES	MCF10A rerep	PINK1 expr mod	TSG101-PTAP inh	KB-3-1 tox	KB-V1 MDR tox	SW480 rerep
COCCCNC(=O)c1sc2nc(C)c(C(=O)Nc3ccc(Cl)cc3)c(-c3ccc(Br)cc3)c2c1N	.	10%	.	i	?	.
COc1ccc(-c2ccc(C(=O)NCC3Cc4cccc(-c5nc(C)cnc5C)c4O3)o2)cc1 (stereo not given)	.	1%	.	.	.	.
COc1ccc(-c2nnc(SCC(=O)c3ccc(C)o3)o2)cc1	-2%	-1%	0%	?	23µM*	-8%
CCOC(=O)/C(C#N)=C1/C=C(C)NC(c2ccccc2O)=N1	6.5µM*	?	-9%	i	i	6%
COc1ccccc1C(=O)NC(CCSC)C(=O)NCC(c1cccs1)N(C)C (stereo not given)	-1%	1%	-2%	i	?	-3%
Cc1ncc2c(c1CNC(=O)c1ccc3c(c1)OCO3)CCN(C(=O)/C=C/c1ccccc1Cl)C2	.	-1%	.	.	.	.
COc1ccc(Br)cc1/C(C)=N/NC1=NCCN1	?	2%	-3%	?	?	-3%
COC(=O)CCn1nc(-c2ccc(Cl)cc2)c2ccccc2c1=O	3%	-2%	-6%	i	i	-7%
COC(=O)[C@@]1(Cc2ccc(OC)cc2)[C@H]2c3cc(C(=O)N4CCCC4)n(Cc4ccsc4Br)c3C[C@H]2CN1C(=O)c1ccccc1	.	2%	.	18µM*	?	.
O=C1C(=O)c2ccc(-c3ccccc3)cc2-c2ccccc21	?	-3%	-3%	4.1µM*	3.7µM*	5.8µM*
COc1cc(C(=O)OCc2cc(=O)n3ccsc3n2)cc(OC)c1OC	.	5%	.	?	i	.
CSc1ccc(C2c3c(-c4ccccc4O)n[nH]c3C(=O)N2Cc2ccncc2)cc1 (stereo not given)	.	7%	.	13µM*	i	.
Cc1ccc(NS(=O)(=O)c2cc3c(cc2Cl)NC(=O)C3)cc1C	.	.	.	i	i	.
Cc1cccc(-n2nnnc2SCC(=O)c2cc(C)n(CC3CCCO3)c2C)c1 (stereo not given)	13%	0%	-8%	i	?	-2%
O=C(c1cn(C2CCCN(Cc3cccc(Oc4ccccc4)c3)C2)nn1)N1CCCC1 (stereo not given)	.	0%	.	.	.	.
Cc1cc(S(=O)(=O)N2CCCCC2CCNC(=O)C(=O)NCCN2CCOCC2)ccc1F (stereo not given)	.	0%	.	i	i	.
